test system: MILI (PIWIL2) piRISC loaded with L1MC piRNA (26 nt); experiment: pre-steady-state target cleavage rate (min^-1); guide: L1MC piRNA 5'p-UAACUAAAUACUAUGCAAGCUGUAGG; MIWI and MILI are mouse PIWI proteins and EfPiwi is from a freshwater sponge; tags in brackets are library labels; higher = faster piRNA-guided slicing of the target; conditions: auxiliary factor: none (no GTSF1)
Outline: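 The method was Cleave-'n-Seq, in which uncleaved targets from a transcribed, DNA-blocked target RNA library were sequenced after exposure to active affinity-purified piRISC carrying one synthetic guide, with or without GTSF1 partner protein. Reactions contained 0.1 nM library, 1 nM piRISC and, where present, 500 nM GTSF1 in HEPES–potassium acetate buffer at 33 °C for 0–8 or 0–960 min. Reads were normalised to depth and to weakly complementary targets, three trials were pooled, and k3 was capped at 0.0001 min^-1. The pre-steady-state cleavage rate came from a burst-and-steady-state fit.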

pre-steady-state target cleavage rate, < 0.0001:
UCCUGGAUGUCGAACGUAUGCUAUUUAGUUA, UCCUGGAUGUCGAACCAUAGUAUUUUGUAA, UCCUGGAACAGCUUGCUAUCAUAAAUCAAA [g15:g23:cont:t1A]

From the supplement of paper PMC10338343
